Source: PubChem BioAssay AID1851 (National Center for Advancing Translational Sciences (NCATS), 2009)
Screen size: about 16,000 compounds; about 4,000 (25%) were called active. About 26% were inconclusive and are not listed. The call rests on the fitted dose curve; in most records, active means well fitted curve in the direction sought with a large enough effect; inconclusive means small, poorly fitted or top-dose-only effect, or effect the other way; inactive means no such curve, though single readings can be large or run the other way. Only a sample is shown.

molecular target: Cytochrome P450 2C9 (Homo sapiens) (UniProt P11712); experiment: Cytochrome panel assay with activity outcomes; details: recombinant CYP, pro-luciferin dealkylation, luminescence, p450-cyp2c9; series mostly up to 57.1 µM
Sequence (P11712 whole entry, looked up): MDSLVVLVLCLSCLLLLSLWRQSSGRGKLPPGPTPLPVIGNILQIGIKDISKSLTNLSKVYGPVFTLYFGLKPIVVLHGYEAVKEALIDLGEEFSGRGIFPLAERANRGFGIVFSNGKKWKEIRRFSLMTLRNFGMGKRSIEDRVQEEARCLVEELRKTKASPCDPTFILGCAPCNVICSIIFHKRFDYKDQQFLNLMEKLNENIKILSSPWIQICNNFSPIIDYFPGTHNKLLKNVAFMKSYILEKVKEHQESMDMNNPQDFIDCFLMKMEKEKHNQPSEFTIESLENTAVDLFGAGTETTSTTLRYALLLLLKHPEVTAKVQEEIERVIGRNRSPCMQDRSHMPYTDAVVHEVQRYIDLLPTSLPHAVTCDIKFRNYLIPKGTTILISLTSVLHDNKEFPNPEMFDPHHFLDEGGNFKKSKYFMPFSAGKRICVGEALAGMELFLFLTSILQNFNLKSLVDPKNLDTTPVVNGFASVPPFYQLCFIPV
On the % scale 0 is the no-effect control and ±100 the full control effect.

SMILES	AC50	activity, negative = inhibition
CNC[C@H](O)c1ccc(O)cc1		inactive
O=C(O)CNC(=O)[C@@H](CS)Cc1ccccc1		inactive
Ic1cncc(OC[C@@H]2CCN2)c1	31.6 µM (active)	
CC(=O)OCC(=O)[C@@H]1CC[C@H]2[C@H]3CC[C@H]4C[C@@H](O)CC[C@]4(C)[C@@H]3C(=O)C[C@@]12C		inactive
CCCN1CCO[C@@H]2c3cc(O)ccc3OC[C@@H]21		inactive
C=C(C)[C@H]1CC[C@]2(CO)CC[C@]3(C)[C@@H](CC[C@H]4[C@@]5(C)CC[C@@H](O)C(C)(C)[C@@H]5CC[C@@]43C)[C@H]12		inactive
C=C(C)[C@H]1CC[C@]2(C(=O)O)CC[C@]3(C)[C@@H](CC[C@H]4[C@@]5(C)CC[C@@H](O)C(C)(C)[C@@H]5CC[C@@]43C)[C@H]12		inactive
C[N+]1([O-])[C@H]2CC[C@H]1CC(OC(=O)[C@@H](CO)c1ccccc1)C2 (stereo not given in full)		3.51% [at 11.4 µM] (inactive)
O=C(O)c1nn(Cc2ccc(Cl)cc2Cl)c2ccccc12		inactive
O=c1cccc2n1CC1CNC[C@H]2C1		inactive
COC1=CC(=O)O[C@@H](/C=C\c2ccccc2)C1		inactive
C[C@@H]1O[C@H](OC2[C@@H](O)[C@H](O)C(O)[C@H](O)[C@H]2O)[C@@H](N)C[C@@H]1N=C(N)C(=O)O (stereo not given in full)		0.868% [at 11.4 µM] (inactive)
O=C1CC[C@@]2(O)[C@H]3Cc4ccc(O)c5c4[C@@]2(CCN3CC2CC2)[C@@H]1O5		inactive
CC[C@@H]1[C@@H]2C[C@H]3[C@H]4N(C)c5ccccc5[C@@]45C[C@@H]([C@@H]2[C@@H]5O)N3[C@H]1O		inactive
COc1cc(CNC(=O)CCCC/C=C\C(C)C)ccc1O	1.26 µM (active)	
c1ccc(N2CC3(CCNCC3)C2)cc1		inactive
c1ccc2c([C@@H]3CCN(CCN4CCOCC4)C3)c[nH]c2c1		-7.99% [at 11.4 µM] (inactive)
CC[C@H](Oc1ccc(Cl)cc1)C(=O)OC1C[C@H]2CC[C@@H](C1)N2C (stereo not given in full)	0.1 µM (active)	
COC(=O)[C@@]1(Cc2ccc(F)cc2)[C@H]2c3cc(C(=O)N(C)C)[nH]c3C[C@H]2CN1C(=O)c1ccccc1	10 µM (active)	
CCC(CC)C(=O)NC1CCSC1=O (stereo not given)		inactive

SMILES	AC50	activity, negative = inhibition
NS(=O)(=O)c1cc([C@@]2(O)NC(=O)c3ccccc32)ccc1Cl		-0.302% [at 25.6 µM] (inactive)
CN1CCC(c2c[nH]c3ccc(O)cc23)CC1		inactive
C[C@@]12CC[C@H]3[C@H](CC=C4C[C@@H](O)CC[C@@]43C)[C@@H]1CC[C@@H]2N(CCO)CCO		7.98% [at 11.4 µM] (inactive)
COc1cc(OC)c(/C=C2/C(=O)Nc3ccccc32)c(OC)c1	25.1 µM (active)	
C[C@@H]1[C@@H]2Cc3ccc(O)cc3[C@@]1(C)CCN2CC1CC1		inactive
CC[C@H](CO)NC(=O)[C@@H]1C=C2c3cccc4c3c(cn4C)C[C@@H]2N(C)C1		inactive
COCCCN1CCN(c2nnc3n2-c2sc(Br)cc2C(c2ccccc2Cl)=NC3)CC1	12.6 µM (active)	
CC[N+](CC)(CCCNC1=CC(=O)C(NCCC[N+](CC)(CC)Cc2ccccc2)=CC1=O)Cc1ccccc1		inactive
C[C@H](CN(C)C)C(C#N)(c1ccccc1)c1ccccc1		-0.348% [at 11.4 µM] (inactive)
COc1ccc(C(=O)c2c(C)n(CCN3CCOCC3)c3cc(I)ccc23)cc1		inactive
Cn1cccc1CNCCc1ccccc1		inactive
NC(=NCc1ccc(Cl)cc1)SCCCc1cnc[nH]1	12.6 µM (active)	
O=C(Nc1ccccc1)N1CC2(CCN(C(=O)Oc3ccccc3)CC2)C1		inactive
CCCN1CCC[C@H](c2cccc(O)c2)C1		inactive
CC(O)(CS(=O)(=O)c1cccc(C(F)(F)F)c1)C(=O)Nc1ccc(C(F)(F)F)cc1 (stereo not given)	11.2 µM (active)	
CCCn1c(C)c(C(=O)c2cccc3ccccc23)c2ccccc21		inactive
S=P(C1CCCCC1)(C1CCCCC1)[C@H](c1cccnc1)N1CCCC1		-6.57% [at 11.4 µM] (inactive)
Nc1nnnn1CCO		-3.83% [at 11.4 µM] (inactive)
C[C@H](N)[C@@H](O)c1ccccc1		inactive
C[N+](C)(C)CC#CCN1CCCC1=O		inactive

SMILES	AC50	activity, negative = inhibition
NCC#Cc1ccccc1	10 µM (active)	
CCN1C[C@]2(C)CC[C@@H](O)[C@]34[C@@H]5CC6[C@@H](OC)C[C@@](O)([C@H]5[C@@H]6O)[C@@H](C[C@@H]23)[C@H]14		inactive
O=C(c1ccco1)N1CCC[C@@]2(CCN(Cc3ccncc3)C2)C1	3.16 µM (active)	
O=C(O)Cc1ccc([N+](=O)[O-])cc1[N+](=O)[O-]		11.5% [at 11.4 µM] (inactive)
CN(C(=O)Cc1ccc(Cl)c(Cl)c1)[C@@H](CN1CCCC1)c1cccc(OCC(=O)O)c1		inactive
CCCN(CCC)[C@H]1CCc2c(F)ccc(O)c2C1		inactive
COC(=O)C[C@](O)(CCCC(C)(C)O)C(=O)O[C@@H]1C(OC)=C[C@]23CCCN2CCc2cc4c(cc2[C@H]13)OCO4		inactive
Cc1cccc(NC(=S)NC2CC3CCCC(C2)N3Cc2cccs2)c1 (stereo not given)		inactive
CCOCCN1CCC(OC(C)=O)C(C)C1 (stereo not given)		inactive
COc1cc2c(cc1OC)[C@@]13CCN4C=C5CCO[C@H]6CC(=O)N2[C@@H]1[C@@H]6[C@H]5C[C@H]43		-3.46% [at 11.4 µM] (inactive)
CN(C)CCN(C)CCc1ccc(Cl)c(Cl)c1		inactive
NC[C@@H](CC(=O)O)c1ccc(Cl)cc1		inactive
c1ccc(N2CC[C@@]3(CCCNC3)C2)cc1		inactive
COc1cc2c(cc1OC)[C@H](C)NCC2		inactive
[N-]=[N+]=CC(=O)CC[C@H](N)C(=O)O		26.7% [at 11.4 µM] (inactive)
C[C@@H]1[C@@H](C)N1C[C@H](O)Cn1ccnc1[N+](=O)[O-] (stereo not given in full)		21.8% [at 11.4 µM] (inactive)
O=c1c2ccccc2c2ccccc2c(=O)n1-c1cc2c3ccccc3ccc2c2ccccc12	0.316 µM (active)	
N#C/C(=C\c1ccc(O)c(O)c1)C(N)=S		inactive
[N-]=[N+]=NCC(=O)c1c[nH]c(=O)[nH]c1=O		-6.58% [at 11.4 µM] (inactive)
CN(C)Cc1c[nH]c2ccccc12		inactive
